# A selection: hits, their analogues and other compounds. The true share with any hit is near 1.8%.
# IEC-6 tox: kills IEC-6 intestinal cells in KLF5 counter-screen; IEC-6 cytotoxicity, luminescence viability; inhibition, % at 5 µM; hit rate 0.78% among 290,000; AID 1825;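 further: 0% = plate median of test compound wells and 100% = cytotoxic reference compound wells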
# KLF5 inhibitor: suppresses KLF5 promoter-driven expression | DLD-1 KLF5 promoter-luciferase reporter, luminescence | inhibition, % at 5 µM | hit rate 0.23% among 290,000 | AID 1700;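 active means inhibition above a per-plate limit of that plate's mean compound inhibition plus 3 SD, cut at about 60% in these data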;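 further: 0% = DMSO wells and 100% = LY294002 at 200 µM; higher means less KLF5 promoter-driven luciferase light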
# APP transl inh: APP translation inhibition; hit rate 0.82% among 190,000; inhibition, % at 2 µM; SH-SY5Y APP 5'UTR-luciferase reporter, luminescence; AID 1285;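 active means inhibition above a set limit, derived from the sample mean plus 3 SD, cut at about 45% in these data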
# Ba/F3 V617F tox: loss of viability in JAK2V617F-driven Ba/F3 cells. Ba/F3 EpoR-JAK2V617F viability, ATP luminescence. inhibition, % at 5.6 µM. hit rate 1.1% among 220,000. AID 1446;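 active means inhibition above the campaign mean plus 3 SD over all tested compounds, cut at about 24% in these data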;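 further: cytokine-independent growth of Ba/F3 cells driven by EpoR plus mutant JAK2; 0% = DMSO-treated cells and 100% = JAK inhibitor I control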
# BaF3 tox: reduces parental Ba/F3 cell viability, JAK2V617F counter-screen | inhibition, % at 5.6 µM | CellTiter-Glo ATP luminescence | hit rate 1.1% among 220,000;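 active means inhibition above a per-campaign cutoff, the mean inhibition of all tested compounds plus 3 SD, cut at about 27% in these data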;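 further: 0% = DMSO wells and 100% = JAK Inhibitor I control wells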
# IEC-6 cytotox cf: confirmation of cytotoxic compounds in rat IEC-6 intestinal epithelial cells. shares compounds with IEC-6 tox. IEC-6 rat intestinal epithelial viability, luminescence. inhibition, % at 5 µM. hit rate 63% among 1,900. AID 1907;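 further: 0% = vehicle and 100% = reference cytotoxic drug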
# Numbers without * were called inactive; · = no result shown. Unless noted, no stated cut-off is given here; in the data, active means inhibition above about 22%; inactive means the rest.
SMILES,IEC-6 tox,KLF5 inhibitor,APP transl inh,Ba/F3 V617F tox,BaF3 tox,IEC-6 cytotox cf
COc1cccc(Nc2nc(N)nc(-c3oc4ccccc4c3C)n2)c1,24.7*,-41.8,75.9*,12.0,13.6,34.6*
COc1ccc(C(=O)c2ccc(N(C)C)cc2)c2ccccc12,78.0*,59.8,91.5*,76.8*,78.3*,58.5*
CCCCN=C1NN=C(c2ccc3c(c2)OCCO3)CS1,-2.8,28.1,-80.2,-5.6,7.5,·
Cc1ccc(-c2csc(NC(=O)c3ccc([N+](=O)[O-])o3)n2)cc1,99.7*,-35.0,·,·,·,41.6*
CCn1c(SCC(=O)NNC(=O)c2ccc(OC)cc2)nnc1-c1cccnc1,1.5,-5.5,-13.9,-1.7,2.5,·
CCOC(=O)N1CCN(CC(=O)Nc2nc3ccc(OC)cc3s2)CC1,-7.1,-22.8,·,·,·,·
CCCC[C@H](CN[C@@H](CNC)[C@H](C)CC)NCCC12CCC(CC1)C2,38.7*,-22.2,·,·,·,102.1*
C=CCNC(=S)Nc1ccccc1,-1.7,-6.8,-6.1,0.1,4.6,·
Cc1nn(C(=O)CCC(=O)NCCc2ccccc2)c2ccccc12,9.0,0.3,·,·,·,·
CS(=O)(=O)NCc1ccc(C(=O)NC2CCCCC2)cc1,37.3*,-6.2,-3.0,4.1,5.3,10.7
COc1ccc(C(=O)N2c3ccc(F)cc3CCC2C)cc1OC (stereo not drawn),4.7,9.9,-31.9,1.6,2.4,·
CCn1cc2nc(SCC(=O)Nc3ccc(OC)cc3OC)n(Cc3ccc(OC)cc3)c(=O)c2n1,61.5*,56.3,·,·,·,41.7*
Cc1ccc(C(=O)Cc2cc3ccccc3oc2=O)c(C)c1,-8.3,-164.3,·,·,·,·
COc1ccc(/C(C)=N/NC(=S)NCCc2ccccc2)c(O)c1,40.3*,-1.7,·,·,·,2.0
CCCc1cc(C(=O)Nc2cc(Cl)ccc2O)no1,3.0,-113.7,·,·,·,·
CCCCNC(=O)c1ccc(CS(=O)(=O)c2ccccc2OC)o1,-5.5,-15.9,·,·,·,·
O=C(NCc1ccc(N2CCCC2=O)cc1)c1cc(COc2c(F)cccc2F)on1,-2.3,-4.3,·,·,·,·
COc1ccc(C(=O)c2ccc(Cl)c([N+](=O)[O-])c2)cc1,66.1*,-29.6,95.0*,91.4*,91.2*,72.6*
COCCn1c(SCC(=O)Nc2cc(C)on2)nc2c(c1=O)SCC2,-0.3,-23.4,·,·,·,·
Cc1ccc(C)c(Cn2c(C(=O)OC(C)C)cc3c2ccn3C)c1,29.4*,-1.5,-1.4,4.5,2.0,17.0
CC(C)(C)NC(=O)COC(=O)c1ccccc1Nc1ccc(SC(F)F)cc1,37.9*,-69.5,-3.8,-1.0,3.8,31.1*
O=C(NCC1CCCO1)c1ccc2c(c1)N(Cc1ccccc1)C(=O)CS2 (stereo not drawn),2.9,-9.1,·,·,·,·
COCC(=O)N1CCC(Oc2ccc(C(=O)N(C)CCCC3CCCC3)cc2)CC1,0.7,-18.9,·,·,·,·
O=C(Nc1nc(-c2ccccn2)cs1)c1ccc(Cl)s1,45.0*,10.3,77.2*,0.5,3.1,75.4*
COc1ccc(-n2ncc3c(N4CCC(C)CC4)ncnc32)cc1,-5.8,-42.9,·,·,·,·
SMILES,IEC-6 tox,KLF5 inhibitor,APP transl inh,Ba/F3 V617F tox,BaF3 tox,IEC-6 cytotox cf
NS(=O)(=O)c1ccc(-c2cccc(/C=C3\SC(=O)NC3=O)c2)cc1,1.1,-9.0,·,·,·,·
CC(C)Oc1ccc(CNC(=S)Nc2ccccc2)cc1Cl,-3.8,-11.2,·,·,·,·
COC(=O)c1sccc1NC(=O)Nc1ccc(F)cc1F,-0.5,-22.2,·,·,·,·
O=C(N/N=C/C(Br)=C/c1ccccc1)c1n[nH]c2c1CCC2,94.0*,-48.7,·,92.0*,91.7*,2.8
O=C(Nc1cc(-c2nc3ncccc3o2)ccc1Cl)c1ccc([N+](=O)[O-])o1,93.2*,-27.4,·,·,·,30.5*
Cc1cccnc1Nc1nc(-c2ccccn2)cs1,83.8*,11.2,92.6*,89.5*,76.6*,88.5*
O=S(=O)(Nc1cccc2cccnc12)c1ccccc1,102.5*,10.4,·,·,·,98.1*
CCc1ccc(CNC(=O)CCC(=O)N2Cc3cccc(OC)c3Oc3ncccc32)cc1,-5.4,-10.8,·,·,·,·
O=C(NCc1ccc2c(c1)OCO2)c1ccc(N2C(=O)C3CCCCC3C2=O)cc1 (stereo not drawn),-6.1,-4.2,-1.2,-1.8,6.1,·
O=C(Nc1nc(-c2ccccn2)cs1)C1CCCC1,25.1*,-60.2,-23.8,-5.2,0.4,-0.6
CCn1c(SCC(=O)NC2CC2)nnc1-c1ccc(C)cc1,-4.3,-19.3,·,·,·,·
COCCNC(=S)N/N=C(\C)c1ccccc1O,85.2*,40.4,78.6*,1.4,8.7,17.8
C/C(CC(=O)NCc1ccco1)=N\NC(=O)c1ccc(Cl)cc1Cl,3.1,-25.9,·,·,·,·
CCSc1nc2sccc2c(=O)n1-c1ccccc1,-4.6,-5.5,·,·,·,·
O=C(O)c1ccc(N/N=C/c2cc3ccccc3nc2Cl)cc1,22.4*,-76.1,·,11.6,1.5,31.3*
Cc1ccc(NCC(=O)N/N=C/c2c[nH]c3ccccc23)cc1,3.7,-19.8,-2.8,-0.3,4.2,·
O=C(Nc1cccc2ccccc12)c1ccc([N+](=O)[O-])o1,95.7*,-34.4,·,·,·,22.1*
O=C(COc1ccccc1)NCc1nnc2c3ccccc3c(-c3ccccc3)nn12,0.5,-32.3,-8.9,1.8,3.3,·
CCOC(=O)c1cc2c(ccn2C)n1CC(=O)N(Cc1ccccc1)c1ccccc1,32.5*,-3.0,-19.0,3.7,6.1,2.2
O=C(Nc1ccnn1C1CCN(C2CCC2)CC1)c1ccccc1,-2.5,-23.8,·,·,·,·
Cc1cc(NCCCn2ccnc2)n2ncc(-c3ccc(Cl)cc3)c2n1,33.3*,-116.5,-253.3,4.3,11.8,26.8*
O=C(COc1ccc2ccccc2c1)Nc1ccc(Br)cc1C(=O)O,2.6,-8.9,·,·,·,·
O=C(N/N=C/c1ccc(Cl)cc1)c1n[nH]c2c1CCCC2,81.6*,18.6,·,74.9*,70.9*,63.2*
CC(=O)C1=C(C)NC(SCC(=O)c2ccccc2)=C(C#N)C1CC(C)C (stereo not drawn),4.7,-21.4,1.4,1.4,3.0,·
NC(=O)CN1C(=O)C(=O)N(Cc2ccccc2Cl)C1=O,43.8*,41.6,·,·,·,-6.7
SMILES,IEC-6 tox,KLF5 inhibitor,APP transl inh,Ba/F3 V617F tox,BaF3 tox,IEC-6 cytotox cf
CCCCn1c(=O)[nH]c(=O)c2c1nc(Cn1ncc(Cl)c(Cl)c1=O)n2CCC,101.7*,49.6,·,·,·,28.1*
Cc1ccc(OCc2nc(-c3cccs3)no2)c([N+](=O)[O-])c1,1.1,-145.8,-197.9,2.9,2.0,·
Nc1nn(-c2ccccc2)c(N)c1N=Nc1cccc(F)c1,77.0*,-35.9,·,83.6*,79.7*,59.0*
CC(=O)Nc1ccc(S(=O)(=O)N2CCCc3ccccc32)cc1,40.1*,3.6,-10.6,22.4,19.6,42.4*
O=C(CSc1cccc[n+]1[O-])c1ccccc1Br,84.8*,3.8,-8.3,6.6,7.0,7.0
O=C(COC(=O)c1ccccc1Nc1ccc(SC(F)F)cc1)NC1CC1,8.7,-50.4,-20.1,-1.5,9.3,·
COc1ccc(CN(C)c2ncnc3sccc23)c(OC)c1OC,23.0*,32.2,·,·,·,9.8
